Reference: the supplement of paper PMC13380429

Columns and labels:
[1] = test system: Vero E6 infected with SARS-CoV-2; assay: morphology score (similarity to uninfected cells); higher = more like uninfected cells; conditions: 24 h
[2] = test system: Vero E6 infected with SARS-CoV-2; assay: SARS-CoV-2 infection rate relative to infected DMSO; higher = more infection, active = 60 or less; conditions: 24 h

| Structure (SMILES) | morphology score [1] | SARS-CoV-2 infection rate [2] |
| --- | --- | --- |
| CC(=O)OCC1=C(C(=O)O)N2C(=O)[C@@H](NC(=O)CCCC(N)C(=O)O)C2SC1 (stereo partly specified) [cephalosporin-c-zn] (10 µM) | 0.00489 | 97% (inactive) |
| FC(F)(F)C(F)(F)C(F)(F)C(F)(F)C(F)(F)C(F)(F)C(F)(F)C(F)(F)Br [perflubron] (10 µM) | 0.0887 | 102% (inactive) |
| CCn1cnc(C(=O)NC)c1C(=O)NC [ethimizol] (10 µM) | 0.114 | 96.5% (inactive) |
| C[C@H](NC(=O)c1sccc1OCc1ccc(Cl)cc1)c1ccccc1 (10 µM) | 0.0842 | 94.5% (inactive) |
| O=c1cc(-c2ccccc2)oc2cc(O)cc(O)c12 [chrysin] (10 µM) | 0.175 | 104% (inactive) |
| CC(C)S(=O)(=O)NC[C@H](C)c1ccc(-c2ccc(CCNS(C)(=O)=O)cc2)cc1 [mibampator] (10 µM) | 0.146 | 93% (inactive) |
| CCOc1cccc(NC(=O)c2ccc(N3CCCC3)c(C(F)(F)F)c2)c1 (10 µM) | 0.0793 | 102% (inactive) |
| N#CC(c1ccnc(OCc2ccc(CN3CCOCC3)cc2)n1)c1nc2ccccc2s1 (stereo unspecified) (10 µM) | 0.195 | 99.5% (inactive) |
| OC[C@H]1NCC[C@@H](O)[C@@H]1O [fagomine] (10 µM) | -0.0114 | 105% (inactive) |
| CCN(CC)CCCCNc1ncc2cc(-c3c(Cl)cccc3Cl)c(NC(=O)NC(C)(C)C)nc2n1 (0.833333 µM) | 0.085 | 117% (inactive) |
| N#Cc1ccc(N(Cc2ccc(Br)cc2)n2cnnc2)cc1 (10 µM) | 0.208 | 102% (inactive) |
| CC(C)=CCC/C(C)=C/CC/C(C)=C/CSc1ccccc1C(=O)O [salirasib] (10 µM) | 0.161 | 89% (inactive) |
| CCN(CC)Cc1cc(Nc2ccnc3cc(Cl)ccc23)ccc1O [amodiaquine] (10 µM) | 0.839 | 17.5% (active) |
| CCCCCCNC(=O)n1cc(F)c(=O)[nH]c1=O [carmofur] (0.833333 µM) | 0.222 | 96% (inactive) |
| O=[N+]([O-])c1cc2nc(O)c(O)nc2cc1[N+](=O)[O-] (10 µM) | 0.165 | 100% (inactive) |
| CCCCNC(=O)NS(=O)(=O)c1ccc(C)cc1 [tolbutamide] (10 µM) | 0.121 | 96.5% (inactive) |
| O=C1C(Cl)=C(NCCN2CCOCC2)C(=O)c2ncccc21 (0.833333 µM) | 0.143 | 94% (inactive) |
| Cc1cc(Nc2ccc(NC(=O)c3ccc(Nc4ccnc5ccccc45)cc3)cc2)nc(N)n1 (0.833333 µM) | -0.0128 | 104% (inactive) |
| CCCc1c(OCCCCc2nnn[nH]2)ccc(C(C)=O)c1O [tomelukast] (10 µM) | -0.0661 | 110% (inactive) |
| C[C@@H]1CN(Cc2ncccn2)C[C@H]1c1nc2c(cnn2C2CCOCC2)c(=O)[nH]1 (10 µM) | 0.11 | 108% (inactive) |
| O=C(O)[C@@H](S)[C@@H](S)C(=O)O [dimercaptosuccinic-acid] (10 µM) | 0.102 | 100% (inactive) |
| CNC(=C[N+](=O)[O-])NCCSCc1ccc(CN(C)C)o1 [ranitidine] (10 µM) | -0.0967 | 111% (inactive) |
| Oc1cc(O)cc(/C=C/c2ccc(O)c(O)c2)c1 [piceatannol] (10 µM) | -0.206 | 112% (inactive) |
